Hits are enriched below; roughly 2.9% of the tested compounds scored in any of these assays.
ZTA DNA inh = blocks Epstein-Barr virus ZTA, an EBNA-1 counter-screen | P03206 | ZTA-DNA binding, fluorescence polarization | inhibition, % at 11 µM | hit rate 0.15% among 320,000 | AID 2234; in the data active = inhibition above about 33%
Target sequence (P03206 whole entry, looked up): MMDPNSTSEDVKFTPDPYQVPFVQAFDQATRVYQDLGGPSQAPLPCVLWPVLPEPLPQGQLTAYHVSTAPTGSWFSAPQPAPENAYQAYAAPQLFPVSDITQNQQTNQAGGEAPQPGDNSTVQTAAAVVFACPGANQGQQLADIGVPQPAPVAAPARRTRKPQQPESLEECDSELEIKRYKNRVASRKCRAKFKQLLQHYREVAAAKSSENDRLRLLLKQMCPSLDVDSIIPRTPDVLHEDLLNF
EBNA-1 inh = EBNA-1 DNA-binding inhibitors, primary screen, biochemical, fluorescence polarization. inhibition, % at 14.8 µM. hit rate 0.34% among 300,000. AID 1950, 2009; in the data active = inhibition above about 28%
PAFAH2 inh = PAFAH2 enzyme inhibitors, primary screen, biochemical, fluorescence polarization, human. Platelet-activating factor acetylhydrolase 2, cytoplasmic (Homo sapiens), Q99487. recombinant PAFAH2, FP-rhodamine activity probe. inhibition, % at 3.39 µM. hit rate 0.99% among 340,000;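 active = inhibition above the mean over all tested compounds plus 3 SD, cut at about 30% in these data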;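 also: inhibitors block probe labeling of enzyme so polarization drops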
PAFAH1B3 inh = PAFAH1B3 enzyme inhibitors, primary screen, biochemical, fluorescence polarization, human; inhibition, % at 3.39 µM; Platelet-activating factor acetylhydrolase IB subunit alpha1 (Homo sapiens), Q15102; recombinant PAFAH1B3, FP-rhodamine probe; hit rate 0.28% among 340,000; AID 492972, 2010;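 active = inhibition above the screen-wide average of all tested compounds plus 3 SD, cut at about 25% in these data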
PAFAH1B2 FP inh = PAFAH1B2 enzyme inhibitors, primary screen, biochemical, fluorescence polarization, human. hit rate 1.2% among 340,000. recombinant PAFAH1B2, FP-rhodamine activity probe. inhibition, % at 3.39 µM. AID 492953, 2010. Platelet-activating factor acetylhydrolase IB subunit alpha2 (Homo sapiens), P68402;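 active = inhibition above the mean of all tested compounds plus 3 SD, cut at about 24% in these data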
pPAFAH inh = pPAFAH enzyme inhibitors, primary screen, biochemical, fluorescence polarization, human; Platelet-activating factor acetylhydrolase (Homo sapiens), Q13093; recombinant pPAFAH, FP-rhodamine probe fluorescence polarization; inhibition, % at 3.39 µM; hit rate 1.5% among 330,000;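 active = inhibition above the mean inhibition across the screen plus 3 SD, cut at about 25% in these data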;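 also: inhibitors block binding of the rhodamine activity-based probe so polarization drops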
Target sequence (Q13093 whole entry, looked up): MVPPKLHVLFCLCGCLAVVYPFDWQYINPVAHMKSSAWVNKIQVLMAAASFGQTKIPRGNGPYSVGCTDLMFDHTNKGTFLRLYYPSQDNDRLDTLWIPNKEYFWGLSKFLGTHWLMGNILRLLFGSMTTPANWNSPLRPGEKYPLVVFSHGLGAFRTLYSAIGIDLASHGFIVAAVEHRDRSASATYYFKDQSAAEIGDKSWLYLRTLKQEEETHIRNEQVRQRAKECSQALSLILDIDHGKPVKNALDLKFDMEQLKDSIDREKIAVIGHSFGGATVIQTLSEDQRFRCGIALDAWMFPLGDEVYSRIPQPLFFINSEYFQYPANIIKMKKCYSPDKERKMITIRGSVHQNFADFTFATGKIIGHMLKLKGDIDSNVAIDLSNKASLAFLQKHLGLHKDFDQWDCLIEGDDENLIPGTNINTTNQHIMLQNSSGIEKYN
PAFAH2 FP conf = PAFAH2 enzyme inhibitors, confirmation, biochemical, fluorescence polarization, human. AID 493030, 2011. recombinant PAFAH2, FP-rhodamine activity probe. shares compounds with PAFAH2 inh. hit rate 65% among 2,300. inhibition, % at 3.39 µM;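 active = mean inhibition over three repeats above a set limit taken from the earlier primary screen, cut at about 30% in these data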;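 also: inhibitor blocks binding of rhodamine activity probe so polarization falls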
Large screens that a line does not name were inactive (follow-up assays come after a bar, where shown).

COC(=O)[C@@H](Cc1ccccc1)NC(=O)[C@H]1CCC(=O)N1C(=O)OCc1ccccc1	PAFAH2 inh 41.4 | PAFAH2 FP conf inactive
COc1ccc(C(=O)OCC(=O)Nc2c(C)cccc2C)cc1	PAFAH2 inh 67 | PAFAH2 FP conf 60
Cc1ccc(S(=O)(=O)N(C)C)cc1NC(=O)COC(=O)c1ccc2c(c1)OCO2	PAFAH2 inh 60 | PAFAH2 FP conf 52
O=c1c(C(c2c(O)nc3n(c2=O)CCS3)c2cccc3ccccc23)c(O)nc2n1CCS2	PAFAH2 inh 37 | PAFAH2 FP conf inactive
COc1cc(C[C@@H](CO)[C@H](CO)Cc2ccc(O)c(OC)c2)ccc1O	none (no result: PAFAH2 inh, PAFAH1B3 inh, PAFAH1B2 FP inh)
CN(C)S(=O)(=O)N(CC(=O)N(Cc1ccccc1)Cc1ccccc1)c1ccccc1	PAFAH2 inh 38 | PAFAH2 FP conf inactive
COc1ccc(C(=O)OCC(=O)N2CCc3ccccc32)cc1S(=O)(=O)N1CCOCC1	PAFAH2 inh 68 (no result: ZTA DNA inh, EBNA-1 inh) | PAFAH2 FP conf 69
Cc1ccc(SCc2ccc(C(=O)Nc3cccc([N+](=O)[O-])c3)cc2)cc1	none
COc1ccccc1NC(=O)c1ccc(NC(=O)COC(=O)CC(NC(=O)c2ccccc2Cl)c2ccccc2)cc1 (centres undefined)	none
CCCc1cc(=O)oc2cc(C)cc(OC(C)C(=O)NCC(O)c3ccccc3)c12 (centres undefined)	none
Cc1cc(C(=O)OCC(=O)NCc2ccccc2Cl)c(C)o1	PAFAH2 inh 51 | PAFAH2 FP conf 50
O=C(COC(=O)Cn1cc(C(F)(F)F)ccc1=O)Nc1ccccc1	PAFAH2 inh 68 (no result: EBNA-1 inh) | PAFAH2 FP conf 60
COc1cc(Cl)c(NS(=O)(=O)c2ccc(-c3ccc(=O)[nH]n3)o2)c(OC)c1	PAFAH2 inh 32.1 | PAFAH2 FP conf inactive
N#Cc1ccc(NC(=O)COC(=O)c2cccnc2Cl)cc1	PAFAH2 inh 43 (no result: ZTA DNA inh, EBNA-1 inh) | PAFAH2 FP conf 36
CC1=NOC(=O)/C1=C\c1ccc(-c2ccc(Cl)c(C(=O)O)c2)o1	PAFAH2 inh 48.7 (no result: ZTA DNA inh, EBNA-1 inh, pPAFAH inh) | PAFAH2 FP conf 32.9
COc1ccc2oc(C(=O)OCC(=O)NC(C)(C#N)C3CC3)c(C)c2c1 (centres undefined)	PAFAH2 inh 46.6 | PAFAH2 FP conf 40.6
O=C(COC(=O)c1cncc(Br)c1)NCc1cccs1	none (no result: ZTA DNA inh, EBNA-1 inh)
COc1ccc(C(=O)NCCc2cccc(Cl)c2)cc1OC1CCN(C(C)=O)CC1	none
CCCn1c(C(O)c2cccc(OC)c2)nc2ccccc21 (centres undefined)	none (no result: ZTA DNA inh, EBNA-1 inh, pPAFAH inh)
COc1cc(OC)cc(C(=O)N/N=C(\C)CC(=O)Nc2ccccn2)c1	none
CC1(OC(=O)CCc2ccccc2)C(=O)C=C2C=C3CCCN3C=C2C1=O (centres undefined)	none
Cc1ccc(S(=O)(=O)N2CCOCC2)cc1NC(=O)COc1ccc(C(=O)c2ccccc2)cc1	none (no result: EBNA-1 inh)
COc1cccc2c1c(NC(=O)Nc1ccc(F)cc1F)nn2C	none
Cc1ccc(-c2ccc(/C=C3\SC(N4CCOCC4)=NC3=O)o2)cc1	none
O=C(COC(=O)c1ccc2c(c1)OCO2)Nc1ccccc1OC(F)F	PAFAH2 inh 47 (no result: ZTA DNA inh, EBNA-1 inh) | PAFAH2 FP conf 46
O=C(COC(=O)/C=C/c1ccccc1)NCc1ccc(Cl)cc1	PAFAH2 inh 34 | PAFAH2 FP conf 34
O=C(OCCc1cc2ccccc2c(=O)o1)c1ccc2c(c1)OCO2	none (no result: EBNA-1 inh)
O=C(CC1C(=O)NCCN1Cc1c(F)cccc1Cl)NCCCN1CCCC1=O (centres undefined)	none
CCN(CC)c1ccc(C(=O)OCC(=O)N2CCCC2)cc1	PAFAH2 inh 36 | PAFAH2 FP conf inactive
CCN1CC(O)=C(c2nc3ccccc3s2)C1=N	PAFAH2 inh 52 | PAFAH2 FP conf inactive
Cc1cccc(C)c1-n1c(C)cc(/C=N/NC(=O)CSc2ncccn2)c1C	PAFAH2 inh 38.1 | PAFAH2 FP conf inactive
O=C(Nc1ncccn1)c1ccc([N+](=O)[O-])o1	PAFAH2 inh 78 | PAFAH2 FP conf 67
O=C(COC(=O)c1ccc2c(c1)OCCO2)Nc1ccc(F)cc1	PAFAH2 inh 81.1 (no result: ZTA DNA inh, EBNA-1 inh, pPAFAH inh) | PAFAH2 FP conf 82.3
Cc1ccc(CNC(=O)COC(=O)c2cc3c(s2)CCC(C)C3)cc1 (centres undefined)	none
CN(CC(=O)Nc1cccc(F)c1)C(=O)CCCN1C(=O)c2cccc3cccc(c23)C1=O	none
Cc1ccc(C(=O)N2CCCCC2)cc1S(=O)(=O)N1CCOCC1	none
CC(=O)Nc1ccc(NC(=O)COC(=O)c2ccccc2SCC(=O)N2CCCC2)cc1	none
O=C(COC(=O)CC(NC(=O)c1ccccc1Cl)c1ccccc1)Nc1cccc(F)c1 (centres undefined)	PAFAH2 inh 82 | PAFAH2 FP conf 76
Cc1ccc(NC(=O)COC(=O)c2ccco2)cc1S(=O)(=O)N1CCOCC1	PAFAH2 inh 66 (no result: ZTA DNA inh, EBNA-1 inh) | PAFAH2 FP conf 60
COc1cccc(NC(=O)NCc2ccccn2)c1	none
O=C(O)c1cc(-c2ccc(/C=C3/SC(=S)N(Cc4ccccc4)C3=O)o2)ccc1Cl	PAFAH2 inh 33.7 (no result: ZTA DNA inh, EBNA-1 inh, pPAFAH inh) | PAFAH2 FP conf inactive
O=C(COC(=O)c1ccccc1O)NCCCc1ccccc1	none
Cc1nc(C)c(C(=O)OCC(=O)Nc2ccccc2SCC#N)s1	PAFAH2 inh 43 (no result: EBNA-1 inh) | PAFAH2 FP conf 33
O=C(COC(=O)c1cccc(Cl)c1)NCc1ccccc1	none (no result: ZTA DNA inh, EBNA-1 inh)
CCN(C(=O)CSc1ncccn1)c1cccc2ccccc12	none (no result: ZTA DNA inh, EBNA-1 inh)
O=C(COC(=O)c1ccc(Cl)c(Cl)c1)Nc1cccnc1Cl	none
Cn1c(SCC(=O)N2CCc3ccccc32)nnc1-c1ccc(S(=O)(=O)N2CCCC2)cc1	none
O=c1c2c(nc3c(-c4cccc5ccccc45)c[nH]n13)CCC2	PAFAH2 inh 68 | PAFAH2 FP conf 69
COc1ccc(CC(=O)OCC(=O)NC2CCCCC2)cc1OC	none (no result: ZTA DNA inh, EBNA-1 inh)
CC(CC(=O)NC1CCCCC1)S(=O)(=O)c1ccc2c(c1)NC(=O)CO2 (centres undefined)	none
CCCOC1CCCN(Cc2nc(-c3ccc(C(=O)OC)cc3)no2)C1 (centres undefined)	none
Cc1ccc(S(=O)(=O)N2CCOCC2)cc1NC(=O)COC(=O)c1ccc(OCc2c(C)noc2C)cc1	PAFAH2 inh 43.7 | PAFAH2 FP conf 50.6
Cc1nn(-c2ccccc2)c(C)c1C(=O)OCC(=O)Nc1ccccc1	PAFAH2 inh 55 (no result: EBNA-1 inh) | PAFAH2 FP conf 43
CC1CCCC(NC(=O)COC(=O)c2n[nH]c3ccccc23)C1C (centres undefined)	PAFAH2 inh 79 (no result: ZTA DNA inh, EBNA-1 inh) | PAFAH2 FP conf 72
Cc1c(C(c2ccc(Br)cc2)c2c(C)n(C)n(-c3ccccc3)c2=O)c(=O)n(-c2ccccc2)n1C	PAFAH2 inh 36.8 | PAFAH2 FP conf inactive
COc1ccccc1/C=C/c1nc2ccc(OC(C)=O)cc2c(=O)o1	PAFAH2 inh 77.7 | PAFAH2 FP conf 66.7

From PubChem
